# Shown are actives, neighbours in structure and some others; about 2.8% of the full set was active somewhere.
# MsrA inh – bovine MsrA inhibition; 0.75% of 360,000 active; inhibition, % at 15.5 µM; AID 651718; purified bovine MsrA, absorbance read-out; in the data active = inhibition above about 4.5%
# sPLA2-III inh – Inhibits HGIII-sPLA2 liposome hydrolysis, primary screen | AID 743126 | inhibition, % at 12.2 µM | 0.56% of 370,000 active | Q9NZ20 | QFRET BODIPY PC-A2 liposome hydrolysis, fluorescence;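 active = inhibition above mean plus 3 SD of compounds lying within the high and low control bounds, cut at about 19% in these data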
# Target sequence (Q9NZ20 whole entry, looked up): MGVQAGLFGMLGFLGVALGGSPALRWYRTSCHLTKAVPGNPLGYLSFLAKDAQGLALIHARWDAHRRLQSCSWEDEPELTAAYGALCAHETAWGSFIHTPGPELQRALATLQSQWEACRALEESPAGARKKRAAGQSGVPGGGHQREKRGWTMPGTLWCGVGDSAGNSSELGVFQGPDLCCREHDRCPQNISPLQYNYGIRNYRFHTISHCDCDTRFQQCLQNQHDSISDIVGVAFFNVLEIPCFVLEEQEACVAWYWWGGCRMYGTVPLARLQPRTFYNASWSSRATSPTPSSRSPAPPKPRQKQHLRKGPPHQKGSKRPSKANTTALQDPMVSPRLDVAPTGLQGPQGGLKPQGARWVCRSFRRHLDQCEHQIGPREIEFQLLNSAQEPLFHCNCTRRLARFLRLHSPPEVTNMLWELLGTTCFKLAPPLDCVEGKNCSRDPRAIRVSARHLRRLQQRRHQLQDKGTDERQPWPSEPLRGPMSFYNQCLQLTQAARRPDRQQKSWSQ
# rCAG binder – r(CAG) repeat RNA binding. TO-PRO-1 dye displacement fluorescence. inhibition, % at 3 µM. 1.3% of 370,000 active;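 active = inhibition above the plate cutoff, the mean of all test compounds on that plate plus 3 SD, cut at about 35% in these data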;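 also: higher means more dye released from RNA so lower well fluorescence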
# bovine MsrA act – activators of bovine methionine sulfoxide reductase A | purified bovine MsrA, absorbance read-out | activation, % at 10.6 µM | 0.3% of 360,000 active; in the data active = activation above about 7.5%
# Hits are given with their value; 0 = inactive; - = no result shown.
SMILES,MsrA inh,sPLA2-III inh,rCAG binder,bovine MsrA act
COc1ccc(-c2csc(NC(=O)CSc3nc(C)nc4sc(C(=O)O)c(C)c34)n2)cc1,0,0,42,0
Cc1ccc2c(c1)N(C(=O)CSc1nncn1C)C(C)(C)c1ssc(=S)c1-2,0,24.4,0,0
COc1ccccc1NS(=O)(=O)c1cccc(C(=O)NCc2ccco2)c1,0,0,0,0
Cc1ccc(C(=O)Nc2nnc(S(=O)(=O)Nc3ccccc3C)s2)cc1C,0,0,44.8,0
O=c1cc(-c2cc3ccccc3o2)c2cc(O)ccc2o1,-,-,-,0
CSc1nc2nccc(/C=C\c3ccccc3)n2n1,4.9,0,0,0
Nc1cc([N+](=O)[O-])ccc1Nc1ccc(O)cc1,0,0,0,0
Cc1occc1C(=O)N1CCCC(Nc2ccc(F)cc2)C1 (configuration not stated),0,0,0,0
O=c1c2ccccc2nc(/C=C/c2ccccc2)n1CCCO,4.6,0,0,0
COc1ccc(-c2nc3ccc(Cl)cn3c2Cc2ccccc2C(F)(F)F)cc1OC,0,0,42,0
CCOC(=O)N/N=C/c1ccc(OC)c(O)c1,0,0,0,0
CCN(CC)S(=O)(=O)c1ccc(NC(=O)CSc2nnc(-c3cccc(OC)c3)n2C)cc1,0,0,0,0
COC(=O)c1ccc(C2/C(=C(\O)c3ccc4c(c3)OCCO4)C(=O)C(=O)N2CCCN2CCOCC2)cc1 (configuration not stated),0,0,0,0
Cc1cc(C(=O)N/N=C/c2cccc([N+](=O)[O-])c2O)n[nH]1,0,0,0,0
Cc1cc(/C=C(/C#N)c2cccc(Cl)c2)c(C)n1C,4.6,0,0,0
CN(C)c1ccc(C(=O)Nc2ccc(S(=O)(=O)Nc3nccs3)cc2)cc1,0,0,35,0
COc1ccc(-c2nc3ccc(C)cn3c2Cc2ccccc2C(F)(F)F)cc1OC,0,0,0,-
Cc1cc2ccccc2n2c(SCC(=O)NCc3cccs3)nnc12,0,0,0,0
Cc1cccc(NC(=S)N=Nc2c(O)[nH]c3ccccc23)c1,0,20,0,0
COc1ccc(Cl)cc1-c1cc(C(=O)NCc2cc(C(F)(F)F)cc(C(F)(F)F)c2)[nH]n1,0,0,0,0
O=C(N/N=C/c1ccc2c(c1)OCO2)c1ccc(NC(=O)c2ccccc2Cl)cc1,5.2,0,0,0
COc1cc(NC(=O)c2cc3ccccc3cc2O)c(OC)cc1Cl,0,0,47,0
Cc1ccc(C)n1-c1sc2c(c1C(=O)O)CCCC2,0,0,35.5,0
O=c1c2ccccc2nc(/C=C/c2ccc3c(c2)OCO3)n1CCCO,-,-,-,0
CCN(c1ccc(C)cc1)S(=O)(=O)c1nnc(NC(=O)c2ccco2)s1,0,0,44,0
SMILES,MsrA inh,sPLA2-III inh,rCAG binder,bovine MsrA act
COc1ccc(C(=O)COC(=O)c2ccccc2NS(=O)(=O)c2ccc(O)c([N+](=O)[O-])c2)cc1,0,0,92,0
CCn1nc(NS(=O)(=O)c2ccc(F)cc2)c2cc3cccc(C)c3nc21,0,0,62.7,0
Nn1c(SCC(=O)Nc2ccc(N3CCOCC3)cc2)nnc1-c1ccccc1F,0,0,0,0
CC(=O)c1ccc2c(c1)C1C=CCC1C(C(=O)O)N2 (configuration not stated),0,0,96,0
CCc1ccc(C(=O)Nc2cccc(-c3nn[nH]n3)c2)s1,0,0,0,0
CC1Cc2cc(/C=C3/SC(N4CCC(C(N)=O)CC4)=NC3=O)ccc2O1 (configuration not stated),4.6,0,0,0
Nc1ccc2nc(-c3cccc(-c4nc5ccc(N)cc5[nH]4)c3)[nH]c2c1,4.6,0,0,0
CCCSc1cc(NCCOC(=O)CCC)c([N+](=O)[O-])c2nonc12,0,0,0,0
CC(C)c1ccc(S(=O)(=O)/N=C2\C=C(NS(=O)(=O)c3ccccc3)C(=O)c3ccccc32)cc1,0,0,68,0
CCN1CCN(C(=O)c2cn(CC)c3ccc(S(=O)(=O)N(C)C)cc3c2=O)CC1,0,0,0,0
O=c1oc2ccccc2c(O)c1Sc1c(O)c2ccccc2oc1=O,-,-,-,0
CCCCC(CC)CN=C(N)NC(N)=NCCCCCCN=C(N)NC(N)=NCC(CC)CCCC (configuration not stated),-,-,-,9.7
CC1=NN(c2ccccc2)C(=O)/C1=C/c1c(O)n(-c2ccc(F)cc2)[nH]c1=O,0,0,91,0
Cc1cccc(N(C)S(=O)(=O)c2nnc(NC(=O)c3ccco3)s2)c1,0,0,0,0
COc1ccc(/C=C/c2nc3ccccc3n2C)cc1,5.5,0,0,0
COC(=O)c1ccc(-c2ccc(/C=N/NC(=O)CC3(C)OCCCO3)o2)cc1,0,0,0,0
Cc1nn(-c2ccc(Cl)cc2)c(Cl)c1/C=N/NC(=O)c1ccc(NS(=O)(=O)c2cccs2)cc1,0,0,61.6,0
Cc1cc(=O)oc2cc(OC(=O)c3ccccc3)ccc12,0,0,0,0
CCN(Cc1ccccc1)CC(O)COc1ccccc1 (configuration not stated),0,0,0,0
CCc1ccc(CCC(=O)Nc2sc(C)c(C)c2C(=O)OC)o1,0,0,0,0
CCOc1ccc(NC(=S)NCc2ccc3c(c2)OCO3)cc1,0,0,0,0
CCOC(=O)c1cc2ccc(OC)cc2oc1=O,4.6,0,0,0
O=C(N/N=C/c1ccco1)c1cccc(N2Cc3ccccc3C2)c1,0,0,37,0
COc1ccc(-n2nc(C(=O)c3cccs3)cc(-c3nc4ccccc4[nH]3)c2=N)cc1,0,0,0,0
O=C(O)c1cccc(Cn2c(Cl)c(/C=N/NC(=O)c3ccccc3Cl)sc2=O)c1,0,0,0,0
SMILES,MsrA inh,sPLA2-III inh,rCAG binder,bovine MsrA act
Cc1ccc(C2CCC3(CCC(=O)N3CCO)CC2)cc1 (configuration not stated),-,0,0,-
CCN1C(=O)N/C(=C/c2cc(C)n(Cc3ccccc3)c2C)C1=O,4.6,0,0,0
Cc1cccc(NC(=O)CCC(=O)N/N=C/c2ccc(O)cc2O)c1,0,0,0,0
COc1ccc(NC(=O)COC(=O)C(NC(=O)c2ccc(C)cc2)C(C)C)cn1 (configuration not stated),0,0,0,0
CN(C)CCCNc1nc(-c2ccc(Cl)cc2)nc2ccccc12,6.0,0,0,0
COc1cccc(-c2csc(NC(=O)Oc3ccccc3)n2)c1,0,0,0,0
O=[N+]([O-])c1cccc(N/N=C/c2ccc(N3CCOCC3)cc2)c1,0,0,0,0
N#Cc1cc(-c2ccccc2)oc1NC(=O)c1ccco1,4.6,0,0,0
S=C1Cc2ccccc2N1,0,0,44.0,25.7
O=C(CNC(=S)N(Cc1ccccc1)Cc1cccnc1)NC1CC1,0,0,0,0

# Source: PubChem (The Scripps Research Institute Molecular Screening Center)
